Results reported in PubChem BioAssay (EPA / NIEHS).
Inconclusive results are not listed. The source made the active and inactive calls. The calls were made as follows, unless noted: active = hit-call score of the fitted dose curve at least 0.9, where 1 is the maximum; inactive = score below 0.9.

Legend:
[1] = CCTE_Shafer_MEA_acute_spike_number: CCTE's Neural Acute Assay for Total Number of Spikes, Shafer Lab (AID 2284008);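 as to AC50: curve fitted for decrease in spike count so AC50 reflects inhibitors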
In short: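 Primary rat cortical neurons on 16-electrode MEA wells; on DIV 13 or 15, 40-min baseline then 40-min recording with compound (0.03-40 uM) at 37 C. Spikes detected at 8x rms noise; percent change versus baseline, DMSO as negative control.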

[2] = CCTE_Shafer_MEA_acute_firing_rate_mean: CCTE's Neural Acute Assay for Mean Firing Rate, Shafer Lab (AID 2284009);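 also: analyzed for loss of signal so actives lower firing rate relative to DMSO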
In short: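 Primary rat cortical neurons on 16-electrode MEA wells were exposed on DIV 13 or 15 to compound (0.03-40 uM). Spike counts per recording time, averaged over electrodes, were compared between 40-min baseline and 40-min post-exposure recordings as percent change.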

[3] = CCTE_Harrill_HTTr_Viability_MCF7: CCTE's 6-hour Cell Viability Assessment for the High-Throughput Transcriptomics (HTTr) Platform, in MCF-7 cells cultured in DMEM + 10% fetal bovine serum, Harrill Lab (AID 2284010)
In short: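 Eight-point concentration series, six-hour exposure. Propidium iodide exclusion imaged to assess membrane integrity as a cytotoxicity readout; bidirectional fitting was done with DMSO as negative control and activity baseline.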

[4] = CCTE_Harrill_HTTr_Apoptosis_MCF7: CCTE's 6-hour Apoptosis Assessment for the High-Throughput Transcriptomics (HTTr) Platform, in MCF-7 cells cultured in DMEM + 10% fetal bovine serum, Harrill Lab (AID 2284011)
In short: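 MCF-7 cells in DMEM + 10% fetal bovine serum were exposed to chemicals for 6 hours over an eight-point dilution series. Caspase-3/7 activation was imaged by high content imaging with CellEvent Caspase 3/7 Green; bidirectional fitting used DMSO as baseline.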

[5] = CCTE_Shafer_MEA_acute_burst_number: CCTE's Neural Acute Assay for Single-Electrode Bursts, Shafer Lab (AID 2284013)
In short: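 Primary rat cortical neurons on 16-electrode MEA wells, DIV 13 or 15, exposed to compound (0.03-40 uM; ≥3 wells); 40-min recordings at 37 C before and after treatment. Burst count expressed as percent change from baseline, DMSO as negative control.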

[6] = CCTE_Shafer_MEA_acute_burst_duration_mean: CCTE's Neural Acute Assay for Mean Burst Duration, Shafer Lab (AID 2284014);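 also: hits are decreases in mean burst duration relative to DMSO controls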
In short: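 Mean burst duration was compared between a 40 min baseline and a 40 min recording in the presence of compound (0.03-40 uM, 37 C), giving percent change per well. Cultures were rat cortical neurons at DIV 13 or 15; wells needed ≥10 active electrodes.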

[7] = CCTE_Shafer_MEA_acute_per_burst_spike_number_mean: CCTE's Neural Acute Assay for Average Number of Spikes Per Burst, Shafer Lab (AID 2284015);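 also: hits are decreases in mean spikes per burst versus baseline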
In short: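 Primary rat cortical neurons on 48-well MEA plates, treated on DIV 13 or 15 at 0.03-40 uM. Spontaneous activity recorded 40 min before and 40 min after compound at 37 C; percent change in mean spikes per single-electrode burst per well, fitted in the loss direction versus DMSO.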

[8] = CCTE_Shafer_MEA_acute_interburst_interval_mean: CCTE's Neural Acute Assay for Mean Interburst Interval, Shafer Lab (AID 2284016);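 also: percent change of mean interburst interval versus each well's own pre-dose baseline; curves fitted for decrease in interburst interval relative to DMSO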
In short: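 Primary rat cortical neurons on 16-electrode MEA wells were recorded 40 min at baseline on DIV 13 or 15, then 40 min after compound (0.03-40 uM), at 37 C. Value is percent change in mean interburst interval per well, DMSO as negative control.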

[9] = CCTE_Shafer_MEA_acute_burst_percentage_std: CCTE's Neural Acute Assay for Standard Deviation of Burst Percentage, Shafer Lab (AID 2284018);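 also: fitted in the negative direction so actives lower burst percentage SD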
In short: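 Value is percent change from baseline in the across-electrode SD of spikes-in-bursts percentage, wells with >/= 10 active electrodes. Acute 40-min exposure to 0.03-40 uM on DIV 13 or 15 rat cortical cultures, recorded at 37 C after 40-min baseline.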

[10] = CCTE_Shafer_MEA_acute_per_network_burst_spike_number_mean: CCTE's Neural Acute Assay for Average Number of Spikes in a Network Burst, Shafer Lab (AID 2284019);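 as to AC50: curve fitted for loss of signal so actives reduce spikes per network burst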
In short: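 Percent change from baseline in mean spikes per network burst, spikes detected at 8x rms noise. Each compound at 0.03-40 uM in at least three wells of rat cortical cultures, recorded 40 min before and 40 min during exposure.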

[11] = CCTE_Shafer_MEA_acute_per_network_burst_spike_number_std: CCTE's Neural Acute Assay for Standard Deviation of Number of Spikes in a Network Burst, Shafer Lab (AID 2284020);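 also: fitted for decrease in spike-number SD versus DMSO so actives lower it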
In short: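 Endpoint: percent change from 40 min baseline in standard deviation of spikes per network burst, after 40 min compound exposure (0.03-40 uM, 37 C). Cortical rat neurons on MEA at DIV 13 or 15; spikes detected at 8x rms noise, 300-5000 Hz band-pass.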

[12] = CCTE_Shafer_MEA_acute_per_network_burst_electrodes_number_mean: CCTE's Neural Acute Assay for Mean Number of Electrodes in a Network Burst, Shafer Lab (AID 2284021);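 also: curves fitted for decreases only so hits reduce electrodes per burst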
In short: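 Rat primary cortical neurons on 16-electrode MEA wells were recorded 40 min at baseline on DIV 13 or 15, then 40 min after compound (0.03-40 uM), at 37 C. Value is percent change per well, fitted in loss direction versus DMSO.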

[13] = CCTE_Shafer_MEA_acute_cross_correlation_area: CCTE's Neural Acute Assay for Area of Cross Correlation, Shafer Lab (AID 2284024);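 also: area under pooled inter-electrode spike cross-correlation near zero lag as percent change from own baseline; curves fitted for loss of cross-correlation area so actives lower synchrony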
In short: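 Primary rat cortical neurons on 48-well MEA plates (16 electrodes/well) were recorded 40 min at baseline on DIV 13 or 15, then 40 min with compound (0.03-40 uM) at 37 C; cross-correlation area expressed as percent change from baseline.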

[14] = CCTE_Simmons_MITO_basal_resp_rate: CCTE's HepG2 Seahorse XF Respirometric Screening Assay at Basal Respiratory State, Simmons Lab (AID 2284001); conditions: actives raise or lower the signal
In short: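 Basal-phase OCR in HepG2 cells, read at 6-min intervals across a 72-min run, with test compound injected at 125 nM–100 uM final (7 points). Fitted both directions against DMSO; three biological replicates per concentration.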

[15] = CCTE_Simmons_MITO_max_resp_rate: CCTE's HepG2 Seahorse XF Respirometric Screening Assay at Maximal Respiratory State [uncoupled], Simmons Lab (AID 2284002); conditions: actives raise or lower the signal
In short: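 HepG2 oxygen consumption was read on a Seahorse XF96 after FCCP uncoupler injection, following test compound injection; 7 concentrations, 125 nM–100 uM final, three biological replicates. Bidirectional fitting against DMSO vehicle baseline.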

[16] = CCTE_Simmons_MITO_inhib_resp_rate: CCTE's HepG2 Seahorse XF Respirometric Screening Assay at Inhibited Respiratory State [full ETC block], Simmons Lab (AID 2284006); conditions: actives raise or lower the signal
In short: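 Test chemicals at seven final concentrations (125 nM–100 uM) in three biological replicates, with DMSO as vehicle. HepG2 oxygen consumption was then tracked on a Seahorse XF96 for 72 min through FCCP and rotenone/antimycin A phases, with the inhibited-phase rate as the endpoint.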

[17] = CCTE_Simmons_MITO_viability: CellTiter-Glo Viability Assessment for CCTE's HepG2 Seahorse XF Respirometric Screening Assay [post-hoc], Simmons Lab (AID 2284007; active = hit-call score of the fitted dose curve at least 0.9, where 1 is the maximum;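 as to AC50: cells exposed to chemical for 90 min before the ATP read; actives lower ATP signal relative to DMSO baseline meaning reduced viability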)
In short: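 Post-hoc viability check on the HepG2 respirometry plates: luciferase-based ATP signal measured once, after 90 min compound exposure spanning 125 nM–100 uM final. Activity was referenced to DMSO as baseline.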

[18] = CCTE_Harrill_HTTr_CellCount_MCF7: CCTE's Cell Proliferation Assessment for the High-Throughput Transcriptomics (HTTr) Platform, Harrill Lab (AID 2284012; active = hit-call score of the fitted dose curve at least 0.9, where 1 is the maximum;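 also: count of Hoechst-stained nuclei per well by high-content imaging in MCF-7 cells; cells exposed to compound for six hours; intended direction is loss of nuclei count meaning fewer cells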)
In short: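 For this full-screen endpoint, MCF-7 cultures received eight compound dilutions for six hours. Well nuclei counts from Hoechst imaging were analyzed relative to DMSO.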

[19] = CCTE_Shafer_MEA_acute_burst_percentage_mean: CCTE's Neural Acute Assay for Percentage of Spikes in a Burst, Shafer Lab (AID 2284017);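 as to AC50: curve fitted for loss of signal so potency reflects decreased burst percentage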
In short: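 Primary rat cortical neurons on 16-electrode MEA wells; 40 min baseline recorded at DIV 13 or 15, then 40 min after compound (0.03-40 uM) at 37 C. Well-mean fraction of spikes in single-electrode bursts; percent change from baseline, DMSO as negative control.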

[20] = target: Ratio of Nucleoli Translocation and Cytoplasm, AR (gene 367) (UniProt P10275); assay: UPITT_HCI_U2OS_AR_TIF2_Nucleoli_Cytoplasm_Ratio_Agonist: University of Pittsburgh U2OS Androgen Receptor-Transcriptional Intermediary Factor 2 (AR-TIF2) Agonism High Content Imaging Assay for Ratio of Nucleoli Translocation and Cytoplasm (AID 2284000; active = hit-call score of the fitted dose curve at least 0.9, where 1 is the maximum;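 also: hits raise the red nucleolar to cytoplasm ratio above vehicle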)
Ratio of Nucleoli Translocation and Cytoplasm, AR (gene 367), sequence (P10275 whole entry, looked up): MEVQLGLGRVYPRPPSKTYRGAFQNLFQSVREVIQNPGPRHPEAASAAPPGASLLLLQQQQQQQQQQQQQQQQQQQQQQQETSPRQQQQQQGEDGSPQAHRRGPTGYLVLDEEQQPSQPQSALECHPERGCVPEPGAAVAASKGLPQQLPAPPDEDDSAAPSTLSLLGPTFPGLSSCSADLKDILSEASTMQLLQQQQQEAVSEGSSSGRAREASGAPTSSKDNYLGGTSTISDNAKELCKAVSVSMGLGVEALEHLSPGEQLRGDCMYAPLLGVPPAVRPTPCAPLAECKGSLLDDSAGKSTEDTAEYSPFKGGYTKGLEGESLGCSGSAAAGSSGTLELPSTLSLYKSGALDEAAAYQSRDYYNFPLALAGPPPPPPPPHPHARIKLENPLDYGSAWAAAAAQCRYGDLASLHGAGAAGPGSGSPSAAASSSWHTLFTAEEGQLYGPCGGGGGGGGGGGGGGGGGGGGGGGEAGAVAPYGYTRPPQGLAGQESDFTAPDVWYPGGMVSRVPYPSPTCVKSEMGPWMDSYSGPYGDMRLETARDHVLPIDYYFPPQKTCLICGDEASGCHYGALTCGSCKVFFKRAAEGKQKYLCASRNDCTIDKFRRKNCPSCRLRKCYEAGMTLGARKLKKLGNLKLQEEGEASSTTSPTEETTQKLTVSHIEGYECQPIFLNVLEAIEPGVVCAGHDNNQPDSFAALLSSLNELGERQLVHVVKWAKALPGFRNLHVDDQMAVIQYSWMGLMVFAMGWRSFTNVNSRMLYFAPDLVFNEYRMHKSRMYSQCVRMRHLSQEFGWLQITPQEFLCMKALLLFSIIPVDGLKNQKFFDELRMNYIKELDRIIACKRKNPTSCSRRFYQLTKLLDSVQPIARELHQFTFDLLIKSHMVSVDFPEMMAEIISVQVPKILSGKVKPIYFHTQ
In short: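 Compounds tested at 20 uM final in primary screen (0.2% DMSO) and 0.195-50 uM final in dose-response (0.5% DMSO). Imaging of human U2OS cells bearing RFP-AR and GFP-TIF2; endpoint is nucleoli/cytoplasm red signal ratio, positive direction relative to DMSO.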

Measured: AC50

c1ccc(NNc2ccccc2)cc1
active: [7] 20 µM
not listed: [14] | [15] | [16] | [17] | [18] | [19] | [20]
inactive: all other assays above

[Cl-].[Cl-].[Hg+2]
active: [14] 36.7 µM | [15] 50 µM | [16] 50 µM | [17] 15.3 µM | [1] 31.4 µM | [2] 31 µM | [6] 29.8 µM | [19] 20 µM | [12] 24.6 µM
not listed: [20]
inactive: all other assays above

CCOC(=O)[C@]1(c2ccccc2)Oc2ccccc2[C@@H]1N
active: [14] 43.2 µM | [15] 31.3 µM
inactive: [16] | [17] | [3]

Cc1cc(N=Nc2ccccc2C)ccc1N
active: [20] 84.9 µM | [14] 25 µM | [15] 36.4 µM | [7] 20 µM | [19] 26.6 µM | [9] 28.9 µM
not listed: [4] | [18]
inactive: all other assays above

O=P(OCCCl)(OCCCl)OCCCl
not listed: [4] | [14] | [15] | [16] | [17] | [18] | [20]
inactive: all other assays above

ClC1=C(Cl)[C@]2(Cl)[C@H]3[C@H]([C@@H]4C=C[C@H]3C4)[C@@]1(Cl)C2(Cl)Cl
not listed: [14] | [15] | [16] | [17] | [20]
inactive: all other assays above

Clc1ccc(C(c2ccc(Cl)cc2)C(Cl)Cl)cc1
inactive: [3] | [6] | [7] | [8] | [9] | [13]
active: [1] 2.95 µM | [2] 2.94 µM | [5] 2.56 µM | [19] 5.41 µM | [10] 2.37 µM | [11] 6.77 µM | [12] 2.69 µM

c1ccc(N=Nc2ccccc2)cc1
active: [8] 34.6 µM | [19] 26.8 µM | [9] 36.2 µM
not listed: [4] | [14] | [15] | [16] | [17] | [20]
inactive: all other assays above

CCCCCOC(=O)c1ccccc1C(=O)OCCCCC
active: [1] 2.58 µM | [2] 2.58 µM | [5] 5.2 µM | [7] 4.26 µM | [8] 1.49 µM | [19] 9.17 µM | [11] 4.73 µM
not listed: [14] | [15] | [16] | [17] | [20]
inactive: all other assays above

CC(C)(C)C(O)(CCc1ccc(Cl)cc1)Cn1cncn1 (configuration not stated)
active: [14] 39.6 µM | [15] 33.4 µM | [1] 3.76 µM | [2] 3.75 µM | [5] 3.5 µM | [8] 5.9 µM | [10] 1.22 µM
not listed: [20]
inactive: all other assays above

Clc1ccc(C(c2ccc(Cl)cc2)C(Cl)(Cl)Cl)cc1
active: [19] 11.4 µM | [9] 5.34 µM | [12] 4.35 µM
not listed: [4] | [14] | [15] | [16] | [17] | [18] | [20]
inactive: all other assays above

COc1cc(C=O)cc2c1[C@H](COC(N)=O)[C@]1(OC(C)=O)ON2C[C@H]2[C@@H]1N2C(C)=O
inactive: [14] | [15] | [16] | [3] | [4]

Nc1ccc([N+](=O)[O-])cc1
inactive: [20] | [3] | [18]

Nc1ccc(Cl)cc1N
inactive: [20] | [3]

CCC(C)c1ccc(O)cc1 (configuration not stated)
active: [14] 44.3 µM | [1] 20 µM | [2] 20 µM | [7] 32 µM | [8] 30 µM | [19] 29.6 µM | [11] 30 µM
not listed: [4] | [17] | [18] | [20]
inactive: all other assays above

COC(=O)Nc1nc2ccccc2[nH]1
not listed: [14] | [15] | [16] | [17] | [18] | [20]
inactive: all other assays above
